From PubChem BioAssay AID743445 (Broad Institute, 2014)
Out of some 310,000 compounds screened, about 1,700 (0.55%) were called active. The sample holds actives, similar compounds and a random draw of the others, so the mix is not that of the screen. Values without a mark were called inactive. Rule as the data show it: active = inhibition above about 50%; inactive = the rest.

molecular target: Histone-lysine N-methyltransferase NSD2 (Homo sapiens) (UniProt O96028); test: NSD2 histone methyltransferase inhibitors, primary screen, biochemical, AlphaScreen, single concentration, set 2 (AID 743445); conditions: NSD2 peptide methylation, 120 min, at 12.5 µM, stronger effect = higher value
Sequence (O96028 whole entry, looked up): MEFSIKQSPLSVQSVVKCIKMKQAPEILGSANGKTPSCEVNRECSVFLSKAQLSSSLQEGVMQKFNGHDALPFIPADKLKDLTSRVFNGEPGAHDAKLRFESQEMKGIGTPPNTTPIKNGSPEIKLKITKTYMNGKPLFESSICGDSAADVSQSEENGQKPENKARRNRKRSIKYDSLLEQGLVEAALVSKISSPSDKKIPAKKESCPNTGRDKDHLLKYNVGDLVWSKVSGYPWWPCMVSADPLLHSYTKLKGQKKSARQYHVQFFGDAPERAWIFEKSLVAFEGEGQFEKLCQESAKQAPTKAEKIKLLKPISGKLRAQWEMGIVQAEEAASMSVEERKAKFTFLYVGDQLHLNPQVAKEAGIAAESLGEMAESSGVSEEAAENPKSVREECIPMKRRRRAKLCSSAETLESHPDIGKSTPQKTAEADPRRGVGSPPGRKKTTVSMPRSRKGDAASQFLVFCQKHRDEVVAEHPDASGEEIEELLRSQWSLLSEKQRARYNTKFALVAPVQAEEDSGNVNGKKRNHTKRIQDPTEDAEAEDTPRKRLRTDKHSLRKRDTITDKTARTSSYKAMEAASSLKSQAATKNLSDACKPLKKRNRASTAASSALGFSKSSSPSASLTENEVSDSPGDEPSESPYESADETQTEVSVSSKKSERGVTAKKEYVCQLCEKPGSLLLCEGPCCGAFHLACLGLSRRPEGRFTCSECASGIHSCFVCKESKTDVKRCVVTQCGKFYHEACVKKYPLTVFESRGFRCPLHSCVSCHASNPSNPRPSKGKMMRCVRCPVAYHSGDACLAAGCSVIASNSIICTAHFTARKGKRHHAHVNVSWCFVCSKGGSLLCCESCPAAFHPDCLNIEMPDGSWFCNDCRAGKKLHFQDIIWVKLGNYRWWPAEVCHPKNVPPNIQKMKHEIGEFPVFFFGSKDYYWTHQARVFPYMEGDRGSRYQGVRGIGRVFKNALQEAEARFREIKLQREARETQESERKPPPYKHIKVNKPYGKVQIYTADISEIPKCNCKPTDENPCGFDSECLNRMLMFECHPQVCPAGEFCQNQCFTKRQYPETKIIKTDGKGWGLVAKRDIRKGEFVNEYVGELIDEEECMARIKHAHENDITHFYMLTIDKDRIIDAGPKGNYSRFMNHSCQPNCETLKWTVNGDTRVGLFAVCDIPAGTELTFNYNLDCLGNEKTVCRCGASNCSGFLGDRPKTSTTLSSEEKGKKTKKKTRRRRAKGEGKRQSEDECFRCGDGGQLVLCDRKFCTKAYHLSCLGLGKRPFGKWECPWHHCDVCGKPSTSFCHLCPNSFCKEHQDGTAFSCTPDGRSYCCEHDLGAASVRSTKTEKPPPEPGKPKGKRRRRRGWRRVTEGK

| SMILES | inhibition |
| --- | --- |
| O=C(Cc1cccs1)Nc1nnc(SCc2ccc(F)cc2)s1 | 0.676% |
| Cc1ccc(-c2nc(C3CCCN(S(=O)(=O)c4ccc(Br)s4)C3)no2)cc1 (configuration not stated) | -7.73% |
| c1csc(-c2nnc(SCc3nc4ccccc4[nH]3)o2)c1 | -7.8% |
| CCOc1ccc(CCN2C(=O)c3cccnc3C2=O)cc1OCC | -2.42% |
| Nc1nonc1-n1nnc(C(=O)N/N=C/C2CCCCC2)c1-c1ccccc1 | 4.38% |
| COc1ccc(-n2c(SCC(=O)Nc3ccc(C)c(Cl)c3)nc3ccccc3c2=O)cc1 | 5.51% |
| COc1ccccc1C(=O)CSc1nnc(-c2ccccn2)n1-c1ccccc1 | -4.28% |
| COc1ccc(-c2ccc(C(=O)NC(C)C)c3occc23)c(C)c1 | -1.69% |
| CS(=O)(=O)N(CC(=O)NCc1ccco1)c1ccc2c(c1)OCO2 | 65.1% (active) |
| O=C(/C=C/c1ccc(Cl)cc1Cl)NCc1ccco1 | 57.4% (active) |
| CCOC(=O)C(=O)N(Cc1ccccc1)c1ccccc1C(=O)Nc1cc(OC)ccc1OC | 3.11% |
| COc1ccccc1CNC(=O)c1cc(-c2cc(F)ccc2OC)n[nH]1 | 4.87% |
| CCCCN1CCN(C(=O)c2ccc3c(c2)NC(=O)C(C)(C)O3)CC1 | 8.11% |
| COCCn1c(C)cc(C(=O)CSc2nc3ccccc3c(=O)n2C(C)COC)c1C (configuration not stated) | 1.34% |
| Cc1nn(-c2ccccc2)c(Cl)c1/C=N/NC(=O)c1nn(C)cc1[N+](=O)[O-] | 6.06% |
| CCOc1ccccc1C(=O)Nc1cccc(C(=O)Nc2cc(C)ccn2)c1 | 1.28% |
| OC[C@@H]1CN(Cc2cccs2)C[C@H](n2cnc3c(NC4CCCC4)ncnc32)O1 | -1.52% |
| Cc1ccc(CSc2nnc(SCC(=O)NN=Cc3cc(Br)ccc3F)s2)cc1 | -1.85% |
| O=C1Nc2cc(C(=O)N3CCC(N4CCCCC4)CC3)ccc2S/C1=C\c1ccccc1 | 50.2% (active) |

| SMILES | inhibition |
| --- | --- |
| CN(C)CCNC(=O)c1ccc(-c2cn3c(-c4ccc(Oc5ccccc5)cc4)cnc3cn2)cc1 | 1.51% |
| CCC(NC(=O)C1C2C=CC3(CN(Cc4ccccc4)C(=O)C13)O2)c1ccccc1 (configuration not stated) | -0.276% |
| O=C(NNC(=O)c1ccc(Cl)nc1)c1ccc(Br)cc1 | 98.9% (active) |
| COc1cccc(CNC(=O)C2CCCN(c3nc4ccccc4o3)C2)c1OC (configuration not stated) | 0.947% |
| O=C(NCC1COc2ccccc2O1)c1ccc(NC(=O)c2cc(F)ccc2F)cc1 (configuration not stated) | -0.735% |
| CC(=O)CC(CC(=O)NC1CCCCC1)c1ccccc1 (configuration not stated) | -4.05% |
| COc1ccc(CCc2nc(-c3cccs3)no2)cc1 | -6.21% |
| COc1ccc(OC)c(-c2csc(NC(=O)COC(=O)C3CC3)n2)c1 | -2.87% |
| Cc1ccc(S(=O)(=O)N(C)C)cc1NC(=O)COC(=O)/C=C/c1cccs1 | 0.889% |
| O=C(CN1CCOCC1)N/N=C/c1ccc(-c2ccc(Br)cc2)o1 | 4.03% |
| O=C(Nc1ccccc1C(=O)Nc1ccc(F)cc1)c1ccccc1F | 0.274% |
| CN(CCOc1ccccc1)Cc1nc2cc(Cl)ccc2c(=O)[nH]1 | -1.91% |
| CCN(CC)S(=O)(=O)c1ccc(N2CCOCC2)c(NC(=O)C2COc3ccccc3O2)c1 (configuration not stated) | -0.001% |
| CC(=O)Nc1ccc(S(=O)(=O)N2CCSCC2)cc1 | -0.875% |
| O=C(NC1CCCCC1)c1ccc(-c2ccc(Cl)cc2)o1 | -1.75% |
| COc1cc(C(C)=O)ccc1OC(C)C(=O)Nc1ccc(S(=O)(=O)N2CCCC2)cc1 (configuration not stated) | -0.04% |
| CCN(CC)CCOc1ccc2c(c1)C(=NNC(=O)c1ccccn1)c1cc(OCCN(CC)CC)ccc1-2 | 64.6% (active) |
| CN(C)C(=O)N1CCN(C(=O)[C@@H](Cc2ccccc2)NC(=O)[C@H]2O[C@@H](n3ccc(N)nc3=O)[C@H](O)[C@@H]2O)CC1 | -3.38% |
| CCNC(=O)C1(C)CCCN(C(=O)c2c(C)noc2C)C1 (configuration not stated) | -2.53% |

| SMILES | inhibition |
| --- | --- |
| Clc1ccc(-n2c(SC/C=C/c3ccccc3)nnc2-c2ccco2)cc1 | 1.46% |
| CC(=O)c1cc(-c2ccccc2)n(CC(=O)NC2CCCCC2)c1C | 71.5% (active) |
| O=C(NCCCn1ccnc1)C1CCCN(S(=O)(=O)c2cc(Cl)ccc2Cl)C1 (configuration not stated) | -2.69% |
| Cc1cccc(N=Nc2c(C)[nH]n(-c3ccccc3)c2=O)c1 | 9.54% |
| CSc1ccc(CN2CCC2(C)C(=O)Nc2ccc(C)c(O)c2)cc1 (configuration not stated) | -2.34% |
| Oc1ccc2ccccc2c1N=Nc1nccs1 | 34.1% |
| Cc1cccc(NC(=O)CSCC(=O)Nc2nnc(C3CC3)s2)c1 | 1.4% |
| OC(c1ccccc1)c1nc(/C=C/c2ccc(C(F)(F)F)cc2)cs1 (configuration not stated) | -1.07% |
| Cc1ccc(C(=O)C2CCN(CC(=O)NCCC(C)C)CC2)cc1 | -1.14% |
| Cc1nnc(SCC(=O)NCc2cccs2)[nH]c1=O | -1.95% |
| COc1cc(C(=O)Nn2c(O)c(C3=c4ccccc4=NC3=O)sc2=S)ccc1O | 51.8% (active) |
| Cc1ccc(C(=O)Cn2cc([N+](=O)[O-])nc2C)cc1 | 55.2% (active) |
| O=C(Nc1ccccc1[N+](=O)[O-])C1C(c2ccccc2)=C1c1ccccc1 | -5.32% |
| CC1(C(=O)Nc2cccc3c2CCCC3)CCN1C(=O)CCc1ccc(Cl)cc1Cl (configuration not stated) | -2.57% |
| CCc1ccc(NC(=O)Cn2nnc(C(=O)NCc3ccc(OC)cc3)c2N)cc1 | -10.9% |
| CCNC(=O)C1(C)CCCN(C(=O)c2ccc3ccccc3n2)C1 (configuration not stated) | 104% (active) |
| Cc1cc(=O)[nH]c(N/N=C/c2c(C)nn(-c3ccccc3Cl)c2Cl)n1 | 69.3% (active) |
| COc1ccc(-n2c(SCC(=O)Nc3ccc4c(c3)OCCO4)nnc2-c2ccc(Cl)cc2)cc1 | 3.06% |
| COc1ccc(-c2cc(NC=O)c3ncc(-c4cc(OC)c(OC)c(OC)c4)n3c2)c(OC)c1 | 2.63% |
